Source: PubChem BioAssay (NCI)
Compounds without any hit were thinned out: in the full panel of roughly 83,000, 20% have a hit.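 Note: values are percent growth. 100 is the growth of untreated cells, values between 100 and 0 indicate rising inhibition; between -100 and 0 indicates cell death.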 Values without a mark were called inactive. Calls of active or inactive are those of the source. How the source made its calls: active means growth percent below 10; inactive means the rest.

Tests used:
Test in all cases: NCI-60 one-dose screen, 48 h (100 = growth as untreated, 0 = no growth, -100 = all killed)
Settings in all cases: 10 µM unless noted
NCI-H23 lung = system: NCI-H23 lung
NCI-H226 lung = system: NCI-H226 lung
NCI-H322M lung = system: NCI-H322M lung
HOP-62 NSCLC = system: HOP-62 NSCLC
NCI-H460 lung = system: NCI-H460 lung
NCI-H522 lung = system: NCI-H522 lung
A549/ATCC NSCLC = system: A549/ATCC NSCLC
786-0 renal = system: 786-0 renal
COLO 205 colon = system: COLO 205 colon
DU-145 prostate = system: DU-145 prostate
K-562 leukemia = system: K-562 leukemia
MALME-3M melanoma = system: MALME-3M melanoma
MDA-MB-231 breast = system: MDA-MB-231 breast
RXF 393 renal = system: RXF 393 renal
SF-268 CNS = system: SF-268 CNS
SF-295 CNS = system: SF-295 CNS
SF-539 CNS = system: SF-539 CNS
UACC-257 melanoma = system: UACC-257 melanoma
M14 melanoma = system: M14 melanoma

Compound	growth (NCI-H23 lung)	growth (NCI-H226 lung)	growth (NCI-H322M lung)	growth (HOP-62 NSCLC)	growth (NCI-H460 lung)	growth (NCI-H522 lung)	growth (A549/ATCC NSCLC)	growth (786-0 renal)	growth (COLO 205 colon)	growth (DU-145 prostate)	growth (K-562 leukemia)	growth (MALME-3M melanoma)	growth (MDA-MB-231 breast)	growth (RXF 393 renal)	growth (SF-268 CNS)	growth (SF-295 CNS)	growth (SF-539 CNS)	growth (UACC-257 melanoma)	growth (M14 melanoma)
O=C(Nc1ccc([N+](=O)[O-])cc1)c1cc2ccccc2cc1O	-35.7% (active)	1.68% (active)	3.46% (active)	13%	-33% (active)	-31.5% (active)	-6.53% (active)	-24.2% (active)	67.8%	103%	0.836% (active)	-21.5% (active)	-35.5% (active)	-10.4% (active)	92.5%	-20.6% (active)	2.51% (active)	-33.3% (active)	-11.4% (active)
COCc1nc(NS(=O)(=O)c2ccc(N)cc2)nc(C)c1Br	97.1%	98.2%	99%	91%	106%	76.7%	94%	100%	108%	116%	98%	94.6%	106%	101%	109%	93.6%	100%	104%	101%
CC(=O)Nc1ccc(/C=N/N2CCCCCC2)cc1	103%	92%	101%	95.2%	106%	103%	94.3%	90.9%	110%	102%	–	99.7%	74.7%	105%	99.4%	94.3%	83.6%	114%	106%
N#CCCn1cnc2c(N)ncnc21	101%	95.9%	123%	94.6%	108%	97.7%	99.9%	96.7%	120%	108%	–	125%	94.2%	120%	110%	102%	97.8%	102%	102%
Nc1c(N)c2ccccc2c2ccccc12	98.4%	92.2%	115%	95%	113%	111%	105%	103%	124%	111%	–	110%	85.3%	109%	115%	100%	94.6%	106%	113%
CC(C)(C)c1nn(-c2ccccc2)c2c1C(=O)CSC(c1ccc3c(c1)OCO3)N2 (stereo not drawn)	99.8%	104%	88.8%	88.6%	106%	89.7%	112%	88.7%	113%	104%	–	92%	98.6%	114%	92.5%	91.4%	101%	130%	91.3%
CCOC(=O)c1ccc2c(c1)[n+](=O)c(C(=O)c1ccc3ccccc3c1)c(C(F)(F)F)n2[O-]	-88.4% (active)	-93.7% (active)	67.2%	-93.8% (active)	-100% (active)	-80.1% (active)	-26.4% (active)	-100% (active)	-100% (active)	-100% (active)	–	-69.1% (active)	-99.4% (active)	-71.2% (active)	-88.8% (active)	-84.8% (active)	-100% (active)	-71.7% (active)	-100% (active)
Nc1c(Br)cc2c(c1Br)Cc1cc(Cl)ccc1-2	89.2%	78.6%	89.2%	83.4%	99.7%	102%	95.8%	108%	106%	112%	–	109%	70%	106%	107%	87.8%	89.5%	111%	106%
CCc1c(C)c2ccc(O)c(-c3cc(-c4ccccc4)c(C#N)c(=O)[nH]3)c2oc1=O	89%	83.8%	95%	89.4%	112%	109%	90%	105%	115%	96.7%	–	107%	72.6%	99.2%	108%	97.4%	113%	123%	102%
CCOC(=O)C1=C(C(=O)OCC)N(c2cc(OC)c(OC)c(OC)c2)C(N)=C(C#N)C1c1cc(=O)[nH]c2ccccc12 (stereo not drawn)	104%	96.7%	97.3%	92.4%	105%	90.2%	105%	101%	111%	104%	–	104%	87.8%	99.5%	91.1%	94.3%	87.7%	101%	105%
CC1=CCC2C1CC=C(C)C(CC[C@H]1[C@@](C)(O)CCC3OC(C)(C)[C@H](OC(=O)c4ccccc4)CC[C@@]31C)C2(C)C (stereo partly drawn)	65.2%	72.9%	96.3%	86%	97.1%	67.8%	78.7%	70.9%	112%	106%	–	111%	88%	69.8%	93.6%	84.7%	99.1%	81.3%	90.1%
COc1cc(NC(=O)CSc2nc3ccc(Cl)cc3c(=O)n2-c2ccccc2)cc(OC)c1OC	102%	91.2%	99.8%	85.5%	98.2%	84.8%	89%	92.1%	116%	102%	–	88%	77.8%	95%	90.9%	87.5%	93.9%	102%	94%
O=C1OCC2=C1C(c1ccccc1)c1cc3c(cc1N2CCO)CCC3 (stereo not drawn)	-0.519% (active)	27%	34.2%	20.9%	-37.3% (active)	-31.4% (active)	34.6%	8.65% (active)	-81.7% (active)	2.03% (active)	–	50.2%	16.4%	11%	39.2%	-21.8% (active)	-50.5% (active)	61.7%	-15.1% (active)
COc1cc(C2C(C#N)=C(N)Oc3cc4c(cc32)OCO4)cc2c1OCO2 (stereo not drawn)	8.48% (active)	0.662% (active)	44.8%	28.2%	12.4%	5.81% (active)	25.3%	31.1%	-42.1% (active)	6.37% (active)	–	52.6%	36.5%	-12.1% (active)	40.3%	9.43% (active)	2.43% (active)	66.4%	-2.77% (active)
CCCCCCCCCCCCNC(=O)N[C@H](C(=O)N[C@H]1/C=C/CCNC(=O)/C=C/[C@H](C)NC1=O)C(C)C	-42.8% (active)	-87% (active)	3.54% (active)	-65.1% (active)	2.24% (active)	-21.7% (active)	10.5%	-37.7% (active)	-51.3% (active)	6.45% (active)	–	-1.82% (active)	-44.7% (active)	-98.8% (active)	-44.9% (active)	-37.4% (active)	-49.4% (active)	49.9%	-82% (active)
COc1ccc(C2NC(=O)c3cc4c(cc3N2)OCO4)cc1 (stereo not drawn)	8.1% (active)	5.1% (active)	50.4%	27.8%	5.06% (active)	-48.7% (active)	18.9%	37.1%	-22.1% (active)	7.04% (active)	–	58.7%	31.3%	-2.15% (active)	39.6%	-14% (active)	8.24% (active)	65.8%	-7.7% (active)
COc1cc(NC(=O)CSc2nc3ccc(Cl)cc3c(=O)n2Cc2ccccc2)cc(OC)c1OC	76.8%	46.4%	82.3%	91.3%	64.7%	57.7%	67.3%	58.5%	83.2%	72%	–	61.2%	44.6%	30.7%	59.3%	84.1%	-6.78% (active)	70%	73.4%
